This excerpt belongs to a sample that is enriched for hits.
HIV RNase H inh-1: HIV-1 RT RNase H inhibitors, primary screen, biochemical, fluorescence. inhibition, % at 10 µM. RT-RNase H RNA/DNA duplex cleavage. 1.9% of 65,000 active. Gag-Pol polyprotein (Human immunodeficiency virus type 1 group M subtype B (isolate …; in the data active means inhibition above about 50%
RmlC RmlD mix: RmlC and RmlD coupled enzyme inhibitors, primary screen, biochemical, 384-well, compound mixtures, retest; RmlC/RmlD coupled enzyme inhibition, 384-well mixture HTS; inhibition, % at 5.5 µM; 0.39% of 110,000 active; in the data active means inhibition above about 30%, passing the limit was not always enough; inconclusive means no clear call, values can overlap the other calls
HIV RNase H inh-2: HIV-1 RT RNase H inhibitors, retest, confirmation, biochemical | shares compounds with HIV RNase H inh-1 | Recombinant RT RNase H, fluorescent RNA/DNA duplex cleavage | inhibition, % at 10 µM | 39% of 1,000 active | AID 651, 2007; in the data active means inhibition above about 48%; inconclusive means no clear call, values can overlap the other calls
Of the large screens only hits and unclear results are named; the others gave an inactive call (follow-up assays come after a bar, where shown).

CCCCOC(=O)Nc1cc(Cl)ccc1C	none (no result: HIV RNase H inh-1)
CCc1ccc(NC(=O)CSc2nnc(COc3ccc4c(c3)CCCC4)o2)cc1	none (no result: HIV RNase H inh-1)
CCc1ccc(NC(=O)c2ccc3c(c2)C(=O)N(Cc2ccco2)C3=O)cc1	none
N#Cc1c(NC(=O)c2ccc(Cn3cc(Br)cn3)o2)sc2c1CCCCCC2	HIV RNase H inh-1 88 | HIV RNase H inh-2 62
CC(c1ccccc1)C1C(C#N)=C(N)OC2=C1C(=O)CC(C)(C)C2 (stereo unspecified)	none
O=C1c2sc3nc4c(c(=O)n3c2C(=O)N1c1ccccc1)CCC4	none
Cc1cnc(C(=O)Nc2ccc(F)c(F)c2)cn1	HIV RNase H inh-1 51 | HIV RNase H inh-2 inactive
Cc1nn(-c2ccccc2)c(=S)n1-c1ccccc1	none
C/C(=C\C(=O)OCCCCCCCCC(=O)O)C[C@@H]1OC[C@H](C[C@@H]2O[C@H]2[C@@H](C)[C@H](C)O)[C@@H](O)[C@H]1O	none (no result: HIV RNase H inh-1)
O=C(CSc1nc2c([nH]c3ccccc32)c(=O)n1-c1cccc(Cl)c1)N1CCOCC1	HIV RNase H inh-1 78.3 | HIV RNase H inh-2 66.7
CC(=O)Oc1oc(-c2ccccc2)nc1C=Nc1ccccc1	none (no result: HIV RNase H inh-1)
O=C(CSc1ncc(-c2ccccc2)n1C1CCCC1)N1CCc2ccccc21	none (no result: HIV RNase H inh-1)
CCOc1ccc(N(CC(=O)Nc2ccc3c(c2)OCCO3)S(=O)(=O)c2c(C)noc2C)cc1	HIV RNase H inh-1 55.8 | HIV RNase H inh-2 inactive
CCCCN(CC)S(=O)(=O)c1ccc(C(=O)Nc2nnc(-c3cccs3)o2)cc1	HIV RNase H inh-1 74.0 | HIV RNase H inh-2 inconclusive
Nc1nc2c(ncn2CCC(CO)CO)c(=O)[nH]1	none (no result: HIV RNase H inh-1)
CC1CCCC/C1=N\NS(=O)(=O)c1ccc(Br)cc1 (stereo unspecified)	none (no result: HIV RNase H inh-1)
CS(=O)(=O)N1CCN(c2ccccc2NC(=O)c2ccco2)CC1	none (no result: HIV RNase H inh-1)
COc1cc(/C=C/C(=O)CC(=O)/C=C/c2ccc(O)c(OC)c2)ccc1O	HIV RNase H inh-1 82.8 | HIV RNase H inh-2 56.9
CC(Sc1nnc(CNc2cccc3ccccc23)n1-c1ccccc1)C(=O)N/N=C/c1ccco1 (stereo unspecified)	none (no result: HIV RNase H inh-1)
COc1cccc(-n2c(SCC(N)=O)nc3c([nH]c4ccccc43)c2=O)c1	none (no result: RmlC RmlD mix)
O=C(Cn1cnc2c(nnn2Cc2ccc(F)cc2)c1=O)NCc1ccco1	none
Cc1cccc(OCC(=O)NNC(=O)Nc2cccc(Cl)c2)c1C	none (no result: HIV RNase H inh-1)
COC(C[C@@H](O)[C@@H](C)[C@@H](O)COCc1ccccc1)OC	none (no result: HIV RNase H inh-1)
COC(=O)CNc1c(-c2ccccc2)nc2ccc(Br)cn12	none (no result: HIV RNase H inh-1)
N#CC1=C(N)SC(N)=C(C#N)C1c1ccc(C(F)(F)F)cc1	HIV RNase H inh-1 60.7 | HIV RNase H inh-2 inactive
CCOC(=O)c1cc2sccc2n1CC(=O)N1c2ccccc2CC1C (stereo unspecified)	HIV RNase H inh-1 56.8 | HIV RNase H inh-2 inconclusive
N#CC1=C(N)SC2(CCCCC2)SC1c1ccccc1 (stereo unspecified)	HIV RNase H inh-1 59 | HIV RNase H inh-2 inactive
CC(C)Oc1ccc(C(CC(=O)O)NC(=O)c2cccs2)cc1 (stereo unspecified)	none (no result: HIV RNase H inh-1)
CC(=O)Nc1nnc(-c2ccc3c(c2)CCCC3)o1	none
Cn1nc(-c2ccc(C(=O)Nc3cccc(Cl)c3)cc2)c2ccccc2c1=O	none (no result: HIV RNase H inh-1)
O=C(Nc1cccnc1)c1c(O)c2c(n(Cc3ccccc3)c1=O)CCCC2	HIV RNase H inh-1 68.4 | HIV RNase H inh-2 inconclusive
O=C(NCc1ccco1)c1cccc2ccccc12	none
COc1ccc(OC)c(NC(=O)c2cc(-c3ccc(C)cc3O)n[nH]2)c1	HIV RNase H inh-1 76 | HIV RNase H inh-2 inactive
CC(C)=CC1C=C(C)C(C)C2C(=O)NNC(=O)C12 (stereo unspecified)	none (no result: HIV RNase H inh-1)
CCOC(=O)N1CC=C2C(C#N)=C(N)C(C#N)(C#N)[C@H](c3ccccc3OCC)[C@H]2C1	none
N#Cc1nc(-c2ccc(OCc3ccc(Cl)cc3)cc2)oc1NCc1cccnc1	HIV RNase H inh-1 76.1 | HIV RNase H inh-2 64.8
CCOC(=O)c1c(N)ssc1=S	HIV RNase H inh-1 85.0 | HIV RNase H inh-2 inconclusive
Cc1ccc(-c2c3c(=O)n(C)c(=O)n(C)c3c3c(C)cc(C)nn23)cc1	none (no result: RmlC RmlD mix)
COc1ccc(S(=O)(=O)N2CCN(Cc3ccccc3)CC2)cc1	none
O=C(COc1ccc(Cl)cc1)Nc1nnc(-c2ccc3c(c2)CCCC3)o1	HIV RNase H inh-1 87.5 | HIV RNase H inh-2 67.3
O=C(NCc1ccco1)c1cccnc1-c1nc2ccccc2s1	HIV RNase H inh-1 85.4 (no result: RmlC RmlD mix) | HIV RNase H inh-2 63.0
COC(=O)c1oc2ccc(Br)cc2c1NC(=O)c1ccccc1	HIV RNase H inh-1 59.2, RmlC RmlD mix inconclusive | HIV RNase H inh-2 76.1
COc1ccc2nc3oc(C(=O)Nc4ccc(OC)c(OC)c4)cc3cc2c1	none (no result: HIV RNase H inh-1)
N#CC1=C(N)SC(N)=C(C#N)C1C1CC=CCC1 (stereo unspecified)	none
O=C1NCC2=C1C(c1ccc(Br)cc1)Nc1ccccc1N2 (stereo unspecified)	none
O=C(Nc1ncc2c(n1)CC(c1ccco1)CC2=O)c1ccccc1 (stereo unspecified)	none (no result: RmlC RmlD mix)
CC1CCN(C(=O)CSc2nnc(-c3ccncc3)n2C)CC1	none (no result: HIV RNase H inh-1)
C#CCNC(=O)C1=C[C@H](c2ccc3c(c2)OCO3)[C@@H](CCCO)[C@H](OCC)O1	none (no result: HIV RNase H inh-1)
O=C(O)c1cc(S(=O)(=O)Nc2ccc3oc(=O)sc3c2)ccc1O	HIV RNase H inh-1 82.3 | HIV RNase H inh-2 63.7
COc1ccc(-c2csc(NC(C)c3nc4cc(C(=O)NCCCO)ccc4n3Cc3ccc(C)cc3)n2)cc1 (stereo unspecified)	none (no result: HIV RNase H inh-1)
Brc1ccc2[nH]c3nc(SCCN4CCOCC4)nnc3c2c1	none (no result: RmlC RmlD mix)
COc1cccc(CNC(=O)CCS(=O)(=O)c2cccs2)c1	none (no result: HIV RNase H inh-1)
COC(=O)C(NC(=O)c1ccc(C)cc1)(Nc1cccc(C)n1)C(F)(F)F (stereo unspecified)	none (no result: HIV RNase H inh-1)
Cc1cccc(NC(=S)N2CCC(C(=O)c3ccc(F)cc3)CC2)c1C	none (no result: HIV RNase H inh-1)
CCCCOCP(=O)(CCCC)COCCCC	none
O=C(c1cccnc1Nc1ccc2c(c1)CCC2)N1CCOCC1	HIV RNase H inh-1 83.8 | HIV RNase H inh-2 inactive
O=c1/c(=C\c2cccnc2)sc2nc3ccccc3n12	none
O=C1C(Cl)=C(N2CCN(Cc3ccccc3)CC2)C(=O)N1c1ccccc1	HIV RNase H inh-1 85 | HIV RNase H inh-2 inactive
CCn1c(O)c(C=NC2CCCC2)sc1=S	none (no result: HIV RNase H inh-1)
COCCOc1ccc(C(F)(F)F)cc1NC(=O)COC(=O)c1c(C)noc1C	none
Nc1c(C(=O)Nc2ccccc2)sc2nc(-c3ccco3)ccc12	HIV RNase H inh-1 87 | HIV RNase H inh-2 inactive
O=C(c1ccc(Cl)cc1)N1CCN(c2nc(N3CCCCC3)nc(N3CCCCC3)n2)CC1	none (no result: RmlC RmlD mix)
N#Cc1c(-c2ccncc2)c2c([nH]c1=S)CCCC2	none (no result: HIV RNase H inh-1)
CCOc1ccc(C2C(C#N)=C(N)SC(N)=C2C#N)cc1OCC	none
CCO[C@H]1OC(C(N)=O)=C[C@@H](c2ccccc2)[C@@H]1CCCO	none (no result: HIV RNase H inh-1)
CCC1Oc2ccc(C)cc2N(CC(=O)N(Cc2cccnc2)Cc2ccc(C)o2)C1=O (stereo unspecified)	HIV RNase H inh-1 50.0
CCOc1ccc(C(=O)NCc2ccccn2)cc1	none
O=C(c1ccccc1)[C@H]1[C@H](c2ccccc2)[C@@]2(N=C(c3ccccc3)OC2=O)C2c3ccccc3C=NN21 (stereo partly specified)	none (no result: HIV RNase H inh-1)

Assay outcomes as filed in PubChem.
